# Data published in PubChem BioAssay (NCATS).
# Records with an inconclusive call do not appear. Activity calls are given as the source filed them. Unless noted, the call rests on the fitted dose curve; in most records, active means well fitted curve in the direction sought with a large enough effect; inconclusive means small, poorly fitted or top-dose-only effect, or another doubt; inactive means no such curve, though single readings can be large; an effect the other way counts as inactive or inconclusive.
# How the values were obtained:
# [1] = AP1 Signaling Pathway (AID 357; active means well fitted curve in either direction with a large enough effect, not every such curve was filed as active; further: on the % scale 0 is the no-effect control and ±100 the full control effect); conditions: ME-180 AP-1-bla reporter, EGF-induced, beta-lactamase ratio, 5 h; at 7.69 µM (top of the series) unless noted
# How it was run: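 AP-1-bla ME-180 cells with beta-lactamase reporter under AP-1 response element, stimulated with EC50 EGF; compounds titrated, 5 hours at 37 degrees Celsius. CCF4 read at 460/530 nm ratio; positive and negative modulators judged by AC50.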
# [2] = molecular target: Cytochrome P450 1A2 (Homo sapiens) (UniProt P05177); assay: p450-cyp1a2 (AID 410; calls by dose curve; further: potency means the concentration at half of the fitted maximal effect)
# Sequence of Cytochrome P450 1A2 (Homo sapiens) (P05177 whole entry, looked up): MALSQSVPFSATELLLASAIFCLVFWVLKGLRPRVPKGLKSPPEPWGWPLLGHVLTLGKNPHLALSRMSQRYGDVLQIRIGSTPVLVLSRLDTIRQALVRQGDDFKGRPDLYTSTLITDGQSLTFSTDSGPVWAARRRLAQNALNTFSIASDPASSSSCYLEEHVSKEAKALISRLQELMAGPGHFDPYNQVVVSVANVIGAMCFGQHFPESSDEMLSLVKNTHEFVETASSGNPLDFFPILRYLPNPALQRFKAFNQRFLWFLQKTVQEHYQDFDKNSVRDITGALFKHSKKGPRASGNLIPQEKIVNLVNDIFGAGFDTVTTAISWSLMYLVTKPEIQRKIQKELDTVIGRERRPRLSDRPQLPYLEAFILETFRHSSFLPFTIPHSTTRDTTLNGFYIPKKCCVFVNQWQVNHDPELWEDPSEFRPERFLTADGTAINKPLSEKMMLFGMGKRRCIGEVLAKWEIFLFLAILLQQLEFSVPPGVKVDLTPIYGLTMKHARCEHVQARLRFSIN
# How it was run: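 Luminescent readout of luciferin formed from Luciferin-ME by human CYP1A2; data normalized against complete inhibition by 57 uM furafylline. Enzyme 20nM, substrate 100uM at Km, 100mM KPO4 buffer, 60 min reaction at room temperature.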
# [3] = NFAT Signaling Pathway (AID 444; active means well fitted curve in either direction with a large enough effect, not every such curve was filed as active;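 further: carbachol stimulus at about its EC50 of 1 µM final; on the % scale 0 is the no-effect control and ±100 the full control effect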); conditions: Jurkat NFAT-bla M1, carbachol, beta-lactamase ratio, 5 h; at 7.69 µM (top of the series) unless noted
# How it was run: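 Jurkat cells carrying an NFAT-driven β-lactamase reporter and co-transfected muscarinic M1 receptor were treated with compound plus carbachol (1 uM final, an EC50 level) for 5 h at 37 °C. CCF4 loading followed for 1 h at RT; 460/530 nm ratio gave %activity.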
# [4] = Stat Signaling Pathway (AID 446; active means well fitted curve in either direction with a large enough effect, not every such curve was filed as active;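 further: ME-180 cervical cancer cells given 40 pM IL-6 alongside compound; SIE-controlled beta-lactamase reporter measured as 460/530 nm FRET emission ratio; on the % scale 0 is the no-effect control and ±100 the full control effect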); conditions: ME-180 SIE beta-lactamase reporter, IL-6 stimulated, 5 h; at 7.69 µM (top of the series) unless noted
# How it was run: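 Reporter line: ME-180 cervical carcinoma, SIE-beta-lactamase. Treatment: compound with 40 pM IL-6, 5 hrs, 37 C, in low-serum OPTI-MEM with 10 mM HEPES pH 7.3. Detection: 460/530 nm fluorescence.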
# [5] = molecular target: Glucocorticoid receptor (Homo sapiens) (UniProt P04150); assay: GR-GFP Redistribution (AID 450;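 active means compounds whose dose series gives a full or clear partial fitted curve of increased nuclear translocation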; further: potency means the concentration at half of the fitted maximal effect); conditions: U2OS GR-GFP nuclear translocation, laser cytometry, 2 h
# Sequence of Glucocorticoid receptor (Homo sapiens) (P04150 whole entry, looked up, the tested form may be a part): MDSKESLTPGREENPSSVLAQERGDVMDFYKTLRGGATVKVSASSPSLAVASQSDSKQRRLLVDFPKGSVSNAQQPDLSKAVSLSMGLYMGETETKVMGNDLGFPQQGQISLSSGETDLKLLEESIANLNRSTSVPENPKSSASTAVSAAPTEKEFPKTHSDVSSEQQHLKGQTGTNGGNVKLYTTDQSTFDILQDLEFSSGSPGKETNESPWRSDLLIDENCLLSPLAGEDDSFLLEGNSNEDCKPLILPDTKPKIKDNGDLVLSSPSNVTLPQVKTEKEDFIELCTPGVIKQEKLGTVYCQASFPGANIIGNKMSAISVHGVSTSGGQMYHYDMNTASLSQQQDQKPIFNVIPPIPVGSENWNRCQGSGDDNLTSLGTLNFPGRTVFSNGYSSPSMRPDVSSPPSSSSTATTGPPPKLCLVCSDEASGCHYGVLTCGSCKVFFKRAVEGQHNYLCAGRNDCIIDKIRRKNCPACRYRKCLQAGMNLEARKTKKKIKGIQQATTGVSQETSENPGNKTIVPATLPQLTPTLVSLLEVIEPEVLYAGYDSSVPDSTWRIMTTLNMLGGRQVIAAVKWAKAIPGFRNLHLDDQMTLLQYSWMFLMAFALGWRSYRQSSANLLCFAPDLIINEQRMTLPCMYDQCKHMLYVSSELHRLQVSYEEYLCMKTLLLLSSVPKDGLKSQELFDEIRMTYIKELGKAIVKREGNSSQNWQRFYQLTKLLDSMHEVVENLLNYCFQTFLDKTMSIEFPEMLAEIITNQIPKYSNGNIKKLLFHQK
# [6] = molecular target: Glucocorticoid receptor (Homo sapiens) (UniProt P04150); assay: GR-EFC Redistribution (AID 451; calls by dose curve; further: potency means the concentration at half of the fitted maximal effect); conditions: CHO-K1 GR-EFC translocation, beta-gal luminescence, 2 h
# How it was run: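 CHO-K1 cells stably expressing nuclear-localized β-gal enzyme acceptor and GR fused C-terminally to the enzyme donor fragment; ligand-driven nuclear translocation restores β-gal by complementation. Compounds titrated up to 46 uM final, 2 h at 37 °C; luminescence read.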
# [7] = molecular target: Mitogen-activated protein kinase 10 (Mus musculus) (UniProt Q61831); assay: JNK3 AlphaScreen Assay (AID 530; active means well fitted curve in either direction with a large enough effect, not every such curve was filed as active;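 further: kinase came from lysate of stimulated human HepG2 cells; signal reports phosphorylation of biotinylated GST-cJun 1-79 at Ser73 with 10 µM ATP; on the % scale 0 is the no-effect control and ±100 the full control effect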)
# How it was run: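 Inhibitors reduce antibody binding to phosphorylated biotin-cJun, lowering AlphaScreen luminescence. Lysates from HepG2 cells pre-activated by IL-1beta plus TNF-alpha supplied JNK3; compounds were titrated.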
# [8] = molecular target: 3',5'-cyclic-AMP phosphodiesterase 4B (Homo sapiens) (UniProt Q07343); assay: qHTS Assay for Inhibitors of PDE-IV (AID 607; active means well fitted activation curve with a large enough effect in the main read-out, with a control signal flat, not every such curve was filed as active; further: % of control where 0% means no effect)
# Sequence of 3',5'-cyclic-AMP phosphodiesterase 4B (Homo sapiens) (Q07343 whole entry, looked up): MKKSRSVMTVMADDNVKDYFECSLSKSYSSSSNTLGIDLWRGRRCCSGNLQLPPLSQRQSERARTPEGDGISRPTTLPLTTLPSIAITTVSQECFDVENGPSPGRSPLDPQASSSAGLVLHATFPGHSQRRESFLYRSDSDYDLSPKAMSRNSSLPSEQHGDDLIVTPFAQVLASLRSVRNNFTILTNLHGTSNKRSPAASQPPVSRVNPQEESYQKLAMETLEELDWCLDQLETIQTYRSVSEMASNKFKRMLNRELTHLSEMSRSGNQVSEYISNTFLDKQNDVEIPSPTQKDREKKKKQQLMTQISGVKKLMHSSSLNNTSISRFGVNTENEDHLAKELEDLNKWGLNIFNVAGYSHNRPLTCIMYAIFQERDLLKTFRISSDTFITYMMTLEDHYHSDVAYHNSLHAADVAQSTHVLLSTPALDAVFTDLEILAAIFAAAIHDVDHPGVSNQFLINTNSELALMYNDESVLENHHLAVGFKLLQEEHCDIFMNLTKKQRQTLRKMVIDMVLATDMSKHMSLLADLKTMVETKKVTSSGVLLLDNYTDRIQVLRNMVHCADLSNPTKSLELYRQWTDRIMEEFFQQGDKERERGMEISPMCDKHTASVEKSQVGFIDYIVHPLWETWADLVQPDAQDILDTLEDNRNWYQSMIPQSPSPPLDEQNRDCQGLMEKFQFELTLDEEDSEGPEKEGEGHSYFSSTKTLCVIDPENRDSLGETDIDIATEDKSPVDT
# How it was run: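 Cell-based read-out of cAMP via a modified cyclic nucleotide-gated channel and membrane potential dye (535/590 nm) in HEK293 cells expressing PDE4 endogenously. Compounds tested up to 22.9 uM final; 100 uM RO 20-1724 reference.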
# [9] = molecular target: Cytochrome P450 3A4 (Homo sapiens) (UniProt P08684); assay: qHTS Assay for Activators of Cytochrome P450 3A4 (AID 885); further: nearly all actives have a fitted effect of over 65% in size
# Sequence of Cytochrome P450 3A4 (Homo sapiens) (P08684 whole entry, looked up): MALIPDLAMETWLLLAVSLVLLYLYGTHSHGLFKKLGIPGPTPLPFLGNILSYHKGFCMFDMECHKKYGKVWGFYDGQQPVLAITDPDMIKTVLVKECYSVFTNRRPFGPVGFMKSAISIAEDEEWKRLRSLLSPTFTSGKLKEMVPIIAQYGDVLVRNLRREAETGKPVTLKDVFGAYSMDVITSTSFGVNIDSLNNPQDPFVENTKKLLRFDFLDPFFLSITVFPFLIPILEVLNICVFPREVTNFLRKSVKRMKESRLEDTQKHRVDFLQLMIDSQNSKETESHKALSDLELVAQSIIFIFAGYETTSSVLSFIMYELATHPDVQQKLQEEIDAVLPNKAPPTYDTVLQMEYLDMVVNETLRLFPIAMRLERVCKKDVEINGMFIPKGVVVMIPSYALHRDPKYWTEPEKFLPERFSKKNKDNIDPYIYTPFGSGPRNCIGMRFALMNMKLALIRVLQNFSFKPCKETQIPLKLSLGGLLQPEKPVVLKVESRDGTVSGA
# How it was run: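 Signal was normalized against complete inhibition by 57 uM ketoconazole. The reaction used 20nM CYP3A4 with 25uM Luciferin-PPXE, 10-min compound preincubation and a 60-min NADPH-supported step at RT.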
# [10] = molecular target: Cytochrome P450 2D6 (Homo sapiens) (UniProt P10635); assay: qHTS Assay for Inhibitors and Substrates of Cytochrome P450 2D6 (AID 891); further: potency means the concentration at half of the fitted maximal effect; nearly all actives have a fitted effect of over 60% in size
# Sequence of Cytochrome P450 2D6 (Homo sapiens) (P10635 whole entry, looked up): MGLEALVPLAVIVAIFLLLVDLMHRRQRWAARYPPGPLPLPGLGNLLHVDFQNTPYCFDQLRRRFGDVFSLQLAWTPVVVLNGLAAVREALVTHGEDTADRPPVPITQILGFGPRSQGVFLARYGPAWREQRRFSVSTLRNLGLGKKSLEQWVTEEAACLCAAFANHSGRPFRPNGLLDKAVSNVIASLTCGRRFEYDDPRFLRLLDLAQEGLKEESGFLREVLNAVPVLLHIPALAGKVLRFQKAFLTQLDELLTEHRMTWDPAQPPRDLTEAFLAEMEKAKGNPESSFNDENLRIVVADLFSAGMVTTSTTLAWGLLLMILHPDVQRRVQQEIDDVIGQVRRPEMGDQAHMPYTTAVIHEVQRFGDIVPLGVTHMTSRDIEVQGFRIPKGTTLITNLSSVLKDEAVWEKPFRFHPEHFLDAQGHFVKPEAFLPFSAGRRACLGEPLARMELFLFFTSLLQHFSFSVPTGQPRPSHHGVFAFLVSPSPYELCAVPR
# How it was run: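 Human CYP2D6 (5 nM) with 30 uM Luciferin-ME EGE (at Km) in 100 mM KPO4, compound preincubated 10 min, then NADPH regeneration system for 60 min at room temperature. Luciferin read by luminescence; normalized to 1.43 uM quinidine.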
# [11] = molecular target: Dual specificity protein kinase CLK4 (Homo sapiens) (UniProt Q9HAZ1); assay: qHTS Assay for Inhibitors of CDC-like Kinase 4 (Kinase-Glo Assay) (AID 1770); further: nearly all actives have a fitted effect of over 65% in size; further: potency means the concentration at half of the fitted maximal effect
# How it was run: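 Substrate mix (RS peptide 100 uM, ATP 1 uM) dispensed, compound pinned in, then Clk4 added to 25 nM final. Incubated 4.5 h at RT; Kinase-Glo reagent added, luminescence read after 5 min.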
# [12] = molecular target: Dual specificity protein kinase CLK4 (Homo sapiens) (UniProt Q9HAZ1); assay: qHTS Assay for Inhibitors of CDC-like Kinase 4 (ADP-FP Assay) (AID 1795);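 further: recombinant human CLK4 phosphorylating RS repeat peptide at 1 µM ATP; on the % scale 0 is the no-effect control and ±100 the full control effect; nearly all actives have a fitted effect of over 60% in size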
# How it was run: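 Clk4 6.25 nM; RS peptide 100 uM; ATP 1 uM; 25 mM Tris pH 7.5, 10 mM MgCl2; 1 h reaction. ADP detected via antibody/orange tracer FP displacement; TG003 positive control.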
# [13] = Primary qHTS for small molecule stabilizers of the endoplasmic reticulum resident proteome: Secreted ER Calcium Modulated Protein (SERCaMP) assay (AID 1508630); further: on the % scale 0 is the no-effect control and ±100 the full control effect
# How it was run: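 GLuc-SERCaMP-expressing SH-SY5Y cells, pretreated 16 h with compound, are challenged with thapsigargin to empty ER calcium stores; after 4 h, coelenterazine is added directly to the medium and luminescence is imaged.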
# [14] = molecular target: Lysosomal acid glucosylceramidase (Homo sapiens) (UniProt P04062); assay: Glucocerebrosidase-p2 (AID 348; in the data active means potency below about 10 µM; further: potency means the concentration at half of the fitted maximal effect); conditions: purified GBA, blue fluorogenic substrate, 40 min
# Sequence of Lysosomal acid glucosylceramidase (Homo sapiens) (P04062 whole entry, looked up): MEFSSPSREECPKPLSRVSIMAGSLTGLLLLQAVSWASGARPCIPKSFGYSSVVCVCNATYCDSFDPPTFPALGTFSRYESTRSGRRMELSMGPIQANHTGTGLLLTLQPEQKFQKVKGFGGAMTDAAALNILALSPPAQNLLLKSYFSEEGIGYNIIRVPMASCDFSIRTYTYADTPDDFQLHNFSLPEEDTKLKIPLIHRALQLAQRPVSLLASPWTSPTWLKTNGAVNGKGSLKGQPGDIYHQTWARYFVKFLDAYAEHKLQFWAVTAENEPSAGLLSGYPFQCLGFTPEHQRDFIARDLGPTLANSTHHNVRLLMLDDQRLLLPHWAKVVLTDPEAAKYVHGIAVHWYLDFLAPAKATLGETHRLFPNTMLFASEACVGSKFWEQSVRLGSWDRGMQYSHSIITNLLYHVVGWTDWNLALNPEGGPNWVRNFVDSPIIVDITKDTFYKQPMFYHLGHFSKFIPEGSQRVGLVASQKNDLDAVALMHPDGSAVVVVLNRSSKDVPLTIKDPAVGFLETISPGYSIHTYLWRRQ
# How it was run: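 Compounds titrated from 0.6 nM upwards against 0.2 nM enzyme in pH 5.9 citric acid/KH2PO4, taurocholate, tween-20; blue fluorogenic substrate 80 uM, 40 min room temperature, stopped and read Ex 365/Em 440 for AC50.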
# [15] = molecular target: Dual specificity protein kinase CLK4 (Homo sapiens) (UniProt Q9HAZ1); assay: qHTS Assay for Inhibitors of CDC-like Kinase 4 (ADP-Glo Assay) (AID 1771); further: potency means the concentration at half of the fitted maximal effect; nearly all actives have a fitted effect of over 70% in size
# How it was run: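 Luminescence from ADP-Glo reports ADP produced by 25 nM Clk4 acting on 100 uM RS repeat peptide with 1 uM ATP over 1 hr at room temperature; residual ATP is depleted before ADP is converted to ATP for detection.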
# [16] = molecular target: Ubiquitin carboxyl-terminal hydrolase 1 (Homo sapiens) (UniProt O94782); assay: Inhibitors of USP1/UAF1: Pilot qHTS (AID 504865); further: nearly all actives have a fitted effect of over 35% in size; further: potency means the concentration at half of the fitted maximal effect
# Sequence of Ubiquitin carboxyl-terminal hydrolase 1 (Homo sapiens) (O94782 whole entry, looked up): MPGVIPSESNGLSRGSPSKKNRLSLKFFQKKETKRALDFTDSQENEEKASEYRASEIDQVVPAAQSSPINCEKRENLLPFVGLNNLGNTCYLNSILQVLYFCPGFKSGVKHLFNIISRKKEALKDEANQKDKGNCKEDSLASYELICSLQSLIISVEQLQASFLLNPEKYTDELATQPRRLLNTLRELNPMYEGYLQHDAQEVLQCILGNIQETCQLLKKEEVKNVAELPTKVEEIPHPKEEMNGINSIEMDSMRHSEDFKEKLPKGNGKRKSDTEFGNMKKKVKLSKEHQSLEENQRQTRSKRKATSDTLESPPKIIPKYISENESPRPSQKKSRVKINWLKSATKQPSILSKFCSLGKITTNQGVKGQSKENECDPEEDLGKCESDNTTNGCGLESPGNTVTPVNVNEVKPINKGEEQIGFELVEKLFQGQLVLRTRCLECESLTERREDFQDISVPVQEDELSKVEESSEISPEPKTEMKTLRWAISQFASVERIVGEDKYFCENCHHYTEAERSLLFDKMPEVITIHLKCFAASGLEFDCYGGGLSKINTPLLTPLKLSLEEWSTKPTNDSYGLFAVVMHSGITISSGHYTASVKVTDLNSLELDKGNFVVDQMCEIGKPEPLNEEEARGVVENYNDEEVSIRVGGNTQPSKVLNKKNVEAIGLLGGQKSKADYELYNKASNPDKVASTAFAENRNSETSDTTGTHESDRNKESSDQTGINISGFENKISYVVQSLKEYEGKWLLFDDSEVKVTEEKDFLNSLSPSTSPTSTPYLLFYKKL
# How it was run: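 In 50mM HEPES pH 7.8 containing 0.5mM EDTA, 1mM TCEP, 0.1 mg/ml BSA and 0.01% Tween-20, 1nM USP1/UAF1 is exposed to compound for 15 min, then Ub-Rho (150nM final) is added and fluorescence is read over time.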
# [17] = molecular target: Cytochrome P450 3A4 (Homo sapiens) (UniProt P08684); assay: qHTS Assay for Inhibitors and Substrates of Cytochrome P450 3A4 (AID 884); further: potency means the concentration at half of the fitted maximal effect; nearly all actives have a fitted effect of over 50% in size
# How it was run: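 20 nM human CYP3A4 with 25 uM Luciferin-PPXE (at KM) in 200 mM KPO4, preincubated 10 min with compound; NADPH regeneration started a 60 min RT reaction. Luciferin detected by luminescence, normalized to 57 uM ketoconazole as full inhibition.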
# [18] = qHTS Assay for Identification of Small Molecule Agonists for Hypoxia Response Element Signaling Pathway (AID 914; active means well fitted activation curve with a large enough effect in the signal ratio, with a control signal flat, not every such curve was filed as active; the % refers to the signal ratio; further: potency means the concentration at half of the fitted maximal effect); conditions: ME-180 (cervical carcinoma) HRE-bla reporter, beta-lactamase ratio, CoCl2, 17 h; activation: stronger effect = higher value
# How it was run: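 HRE-bla ME-180 cells with beta-lactamase reporter under hypoxia response element, compounds with EC50 CoCl2 for 17 hours at 37 C. CCF4 substrate, 460nm/530nm emission ratio gave %Activity; AC50 from titration series.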
# [19] = molecular target: Cytochrome P450 2C19 (Homo sapiens) (UniProt P33261); assay: qHTS Assay for Inhibitors and Substrates of Cytochrome P450 2C19 (AID 899); further: potency means the concentration at half of the fitted maximal effect; nearly all actives have a fitted effect of over 60% in size
# Sequence of Cytochrome P450 2C19 (Homo sapiens) (P33261 whole entry, looked up): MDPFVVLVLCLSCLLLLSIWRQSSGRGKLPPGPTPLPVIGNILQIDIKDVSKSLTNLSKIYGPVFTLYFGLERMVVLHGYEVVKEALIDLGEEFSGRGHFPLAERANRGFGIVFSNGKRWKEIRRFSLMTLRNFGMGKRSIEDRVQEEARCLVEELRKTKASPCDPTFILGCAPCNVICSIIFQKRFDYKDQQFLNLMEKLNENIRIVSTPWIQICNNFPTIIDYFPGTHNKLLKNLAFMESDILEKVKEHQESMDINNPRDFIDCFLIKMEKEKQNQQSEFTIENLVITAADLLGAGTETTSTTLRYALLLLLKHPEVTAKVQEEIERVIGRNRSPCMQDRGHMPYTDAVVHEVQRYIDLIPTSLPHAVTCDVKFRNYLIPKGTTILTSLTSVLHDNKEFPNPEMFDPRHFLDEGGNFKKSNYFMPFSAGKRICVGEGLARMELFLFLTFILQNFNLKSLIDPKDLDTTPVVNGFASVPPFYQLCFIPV
# How it was run: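 Human CYP2C19 (5nM) with Luciferin-H EGE at 10uM (its KM) in 50mM KPO4 was preincubated with compound for 10 min at 37C. NADPH regeneration started a 60 min 37C reaction. Luciferin was read by luminescence, normalized to 57uM ketoconazole.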
SMILES,"activity change, negative = inhibition [1]",Potency [2],"activity change, negative = inhibition [3]","activity, negative = inhibition [4]",Potency [5],Potency [6],Potency [7],Potency [8],Potency [9],Potency [10],Potency [11],Potency [12],outcome [13],Potency [14],Potency [15],Potency [16],Potency [17],Potency [18],Potency [19]
COc1ccccc1CNc1ccnc(-c2ccccc2OC)n1,-0.503% (inactive),3980 nM (active),-0.0586% (inactive),9.83% (inactive),> 46 µM (inactive),> 46 µM (inactive),inactive,inactive,inactive,1.58 µM (active),inactive,inactive,inactive,,,,,,
CN(C)C(=O)c1ccc(-c2cc(N(C)Cc3ccco3)ncn2)cc1,-8.02% (inactive),25100 nM (active),-13.4% (inactive),16.7% (inactive),> 46 µM (inactive),> 46 µM (inactive),inactive,,,,,inactive,inactive,> 11.4 µM (inactive),28.2 µM (active),inactive,,,
N#Cc1cccc(-c2nc(NCc3cccnc3)c3ccccc3n2)c1,-20.1% (inactive),251 nM (active),28.2% (inactive),-21.4% (inactive),> 46 µM (inactive),> 46 µM (inactive),inactive,,inactive,,inactive,,inactive,> 11.4 µM (inactive),,inactive,5.01 µM (active),,
N#CCCn1c(=O)c(-c2cc(F)cc(F)c2)nc2cnc(Nc3ccccc3)nc21,9.43% (inactive),,,-15.8% (inactive),> 9.22 µM (inactive),> 46 µM (inactive),inactive,inactive,,,inactive,inactive,inactive,> 11.4 µM (inactive),,inactive,,,
CCNc1ncc2nc(-c3cc(F)cc(F)c3)c(=O)n(CCC#N)c2n1,28.7% (inactive),,-24.5% (inactive),,> 9.22 µM (inactive),> 46 µM (inactive),inactive,inactive,,0.0631 µM (active),31.6 µM (active),inactive,inactive,> 11.4 µM (inactive),,inactive,,,
Clc1ccccc1-c1nc(NCc2cccnc2)c2ccccc2n1,-8.93% (inactive),631 nM (active),17.1% (inactive),-13.8% (inactive),> 46 µM (inactive),> 46 µM (inactive),inactive,,,,28.2 µM (active),,inactive,,,20 µM (active),2.51 µM (active),,
O=c1c(-c2cc(F)cc(F)c2)nc2cnc(N3CCOCC3)nc2n1Cc1ccc(F)cc1,,,,,> 9.22 µM (inactive),> 46 µM (inactive),inactive,inactive,,,inactive,inactive,inactive,> 11.4 µM (inactive),,inactive,,3.16 µM (active),
Cc1noc(C)c1-c1nc(NCc2cccs2)c2ccccc2n1,3.98% (inactive),200 nM (active),,-8.06% (inactive),> 46 µM (inactive),> 46 µM (inactive),inactive,,inactive,,inactive,inactive,inactive,> 2.29 µM (inactive),,10 µM (active),6.31 µM (active),,
COc1ccc2[nH]cc(CCNc3ccnc(-c4ccc(N(C)C)cc4)n3)c2c1,11.2% (inactive),631 nM (active),,,> 46 µM (inactive),> 46 µM (inactive),,inactive,inactive,,15.8 µM (active),inactive,inactive,,,inactive,5.01 µM (active),,6.31 µM (active)
COc1ccc2[nH]cc(CCNc3nc(-c4cccnc4)nc4ccccc34)c2c1,-14.3% (inactive),501 nM (active),,-15.6% (inactive),> 46 µM (inactive),> 46 µM (inactive),inactive,,inactive,6.31 µM (active),11.2 µM (active),,inactive,,,inactive,1.58 µM (active),,0.501 µM (active)
COc1cccc(Nc2ncc3nc(-c4cccs4)c(=O)n(CCC#N)c3n2)c1,-26.3% (inactive),2510 nM (active),,,> 9.22 µM (inactive),> 46 µM (inactive),inactive,inactive,inactive,,inactive,inactive,inactive,> 11.4 µM (inactive),,inactive,6.31 µM (active),,
Cc1cnc(CNc2cc(-c3ccc(N(C)C)cc3)ncn2)cn1,-9.61% (inactive),,11.3% (inactive),-5.54% (inactive),> 46 µM (inactive),> 46 µM (inactive),inactive,inactive,,,5.01 µM (active),,inactive,> 11.4 µM (inactive),,inactive,,,
Cc1noc(C)c1-c1cncnc1Nc1ccccc1,13.6% (inactive),,11.7% (inactive),10.3% (inactive),> 46 µM (inactive),,inactive,inactive,inactive,,inactive,inactive,inactive,> 2.29 µM (inactive),,inactive,3.16 µM (active),,
Cc1noc(C)c1-c1nc(NCCN2CCOCC2)c2ccccc2n1,-2.23% (inactive),2510 nM (active),,-0.501% (inactive),> 46 µM (inactive),> 46 µM (inactive),inactive,inactive,inactive,,inactive,inactive,inactive,,,inactive,,,7.94 µM (active)
CN(C)c1ncc2nc(-c3cccs3)c(=O)n(C)c2n1,1.79% (inactive),,-2.27% (inactive),,> 9.22 µM (inactive),> 46 µM (inactive),,inactive,inactive,,inactive,inactive,inactive,> 11.4 µM (inactive),,inactive,,,
COc1cccc(Cn2c(=O)c(-c3ccc(F)cc3)nc3cncnc32)c1,-16.6% (inactive),,-9.33% (inactive),-13.6% (inactive),> 9.22 µM (inactive),> 46 µM (inactive),inactive,,,,inactive,inactive,inactive,> 11.4 µM (inactive),,inactive,,,
